The supplement of paper PMC6555819

Key:
Experiment in all cases: PBM binding z-score (relative to random genomic background probes); higher = stronger binding; sequences stand for … in GC…GCGATTGACAGCGTAGAATGAAGG
[1] = tested on: FXR:RXRa (NR concentration 270 nM, RXRa partner concentration 90 nM)
How it was run: (§1)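 Binding buffer was PBS pH 7.4 with 2% milk, 0.02% Triton X-100, 1 mM DTT, 0.2 mg/mL BSA and 0.4 mg/ml salmon testes DNA. In it, ligand-free nuclear receptor dimers were incubated 1 h on custom Agilent 4×180K protein-binding microarrays carrying double-stranded probes. Antibodies against each partner (one per run) detected binding, and z-scores were calculated against random background probes after regression normalization of scanned fluorescence.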

[2] = tested on: LXRa:RXRa (NR concentration 270 nM, RXRa partner concentration 90 nM)
How it was run: as §1

[3] = tested on: LXRa homodimer (NR concentration 270 nM)
How it was run: as §1

[4] = tested on: LXRb:RXRa (NR concentration 270 nM, RXRa partner concentration 90 nM)
How it was run: as §1

[5] = tested on: LXRb homodimer (NR concentration 270 nM)
How it was run: as §1

[6] = tested on: PPARa:RXRa (NR concentration 270 nM, RXRa partner concentration 90 nM)
How it was run: as §1

[7] = tested on: PPARg:RXRa (NR concentration 180 nM, RXRa partner concentration 90 nM)
How it was run: as §1

[8] = tested on: PPARg:RXRa 270nM:90nM, anti-RXR (NR concentration 270 nM, RXRa partner concentration 90 nM)
How it was run: as §1

[9] = tested on: PPARg:RXRa 30nM:10nM, anti-RXR (NR concentration 30 nM, RXRa partner concentration 10 nM)
How it was run: as §1

[10] = tested on: PPARg:RXRa 90nM:30nM, anti-RXR (NR concentration 90 nM, RXRa partner concentration 30 nM)
How it was run: as §1

[11] = tested on: PPARg:RXRa DBDmut IVT, anti-RXR (DBD mutation: RXRa K156A/R161A, NR concentration 270 nM, RXRa partner concentration 90 nM)
How it was run: as §1

[12] = tested on: PPARg:RXRa IVT, anti-PPARg (NR concentration 270 nM, RXRa partner concentration 90 nM)
How it was run: as §1

[13] = tested on: PPARg DBDmut:RXRa IVT, anti-PPARg (DBD mutation: PPARg1 K132A/R137A, NR concentration 270 nM, RXRa partner concentration 90 nM)
How it was run: as §1

[14] = tested on: PPARg DBDmut IVT, anti-PPARg (DBD mutation: PPARg1 K132A/R137A, NR concentration 270 nM)
How it was run: as §1

[15] = tested on: PPARg homodimer (NR concentration 180 nM)
How it was run: as §1

[16] = tested on: PXR:RXRa (NR concentration 270 nM, RXRa partner concentration 90 nM)
How it was run: as §1

[17] = tested on: PXR homodimer (NR concentration 270 nM)
How it was run: as §1

[18] = tested on: RARa:RXR (NR concentration 270 nM, RXRa partner concentration 90 nM)
How it was run: as §1

[19] = tested on: RARa homodimer (NR concentration 270 nM)
How it was run: as §1

[20] = tested on: RARb:RXRa (NR concentration 270 nM, RXRa partner concentration 90 nM)
How it was run: as §1

Sequence	PBM binding z-score [1]	PBM binding z-score [2]	PBM binding z-score [3]	PBM binding z-score [4]	PBM binding z-score [5]	PBM binding z-score [6]	PBM binding z-score [7]	PBM binding z-score [8]	PBM binding z-score [9]	PBM binding z-score [10]	PBM binding z-score [11]	PBM binding z-score [12]	PBM binding z-score [13]	PBM binding z-score [14]	PBM binding z-score [15]	PBM binding z-score [16]	PBM binding z-score [17]	PBM binding z-score [18]	PBM binding z-score [19]	PBM binding z-score [20]
TCTATTAGTTGATTAGAGCAACCGAAACAGCGGA	0.47	0.476	0.0625	0.326	0.361	0.484	-0.0852	1.56	3.21	2.38	1.66	0.345	0.782	0.622	-0.0743	0.128	-0.0101	0.143	0.166	0.00144
TCGAGTAGGTTAGTCGGGGCATTCGGCCAACATA	-0.18	-0.185	-0.523	0.162	-0.854	0.505	-0.197	0.72	0.731	0.597	1.74	2.04	-1.62	-1.17	0.0341	0.113	0.177	0.065	-0.901	0.58
ATCTCTAGGTAAGACTCAGTTCAATGAAGAACGC	0.961	1.03	1.15	1.04	1.18	0.681	0.379	0.658	0.44	0.504	1.88	1.16	1.2	1.44	1.39	2.1	2.69	1.34	1.4	0.797
TCTCGTAGATCAAAGGTTAAGAAAGCCGAAGCCT	1.56	1.85	-0.119	1.9	-0.471	3.46	4.19	5.74	4.84	6	1.73	1.46	-0.063	-0.642	0.726	1.89	-0.203	2.71	0.027	1.69
CCTCGGAGGAAAACAGGAGGTCAGAGCTGCCAGA	0.663	1.69	1.63	1.44	-0.702	2.13	0.128	-0.0182	-0.762	-0.104	-0.518	0.00562	-1.65	-1.51	1.04	1.5	0.172	1.95	0.262	1.53
CAAACTAGGTCAAGAGGTCAAAGACCGCTTCCCG	7	6.25	5.13	5.46	1.47	6.65	10.1	8.53	7.38	8.62	8.33	8.34	1.4	0.266	5.54	5.94	1.78	7.58	1.89	5.61
TCTTGTAGATCACAGGTTAAGAAAGCCGAAGCCT	0.701	0.575	-0.161	0.714	-0.0792	2.09	2.74	4.44	3.81	4.64	2.16	1.8	0.9	0.0684	0.447	0.186	-0.359	0.737	-0.789	0.464
CGAACGAGGGCATGAGTTGATGGCAAATGCCGAT	0.483	0.315	-0.503	-0.235	-0.92	1.4	1.24	1.34	-0.207	0.832	3.03	2.23	-0.341	-0.685	-0.031	0.243	-0.209	0.201	-1.03	1.99
TCCTGTAGATCAATAGAGGTTAAGAAAGTGCGCT	0.952	3.56	0.803	1.93	0.0925	1.74	-0.0634	1.63	2.77	2.39	1.98	0.459	0.335	0.281	0.185	2.91	0.378	1.59	0.54	0.925
GCTGCTAGGTCAGGTTGGGCAGCTAACGGGTACG	1.01	0.624	-0.384	0.136	-0.285	0.991	0.332	0.824	-0.181	0.136	2.83	1.93	-0.639	-0.804	0.77	-0.238	-0.455	0.335	-0.329	3.17
TCTTGTAGATCAAAGGTTTAGAAAGCCGAAGCCT	0.668	0.408	-0.116	0.454	-0.505	1.63	3.22	5.08	4.18	5.48	1.79	1.19	0.53	0.0845	0.307	0.16	-0.198	0.358	-0.0128	-0.0359
GCTAGTTGGTCTGTAAAAGGTCACACACCGGTCG	3.27	4.45	4.26	3.98	0.57	4.33	2.5	4.63	2.19	4.12	0.547	2.28	0.389	-0.363	4.38	4.79	1.16	5.54	1.67	3.87
TCATATAGGTAATACAGTTGAAAGTCGGCATCTA	1.56	1.24	0.63	1.2	0.422	1.56	1.32	2.56	4.01	3.39	4.07	2.33	1.55	1.26	1.26	1.11	0.75	1.51	2.05	0.685
AGTCAAAGTTCACCTAGGTAACGTAAGATATGCT	6.25	5.63	3.58	3.92	1.2	4.94	7.15	6.41	3.81	5.63	1.22	4.08	1.35	1.84	2.06	4.76	3.76	3.95	1.51	4.99
TGAATGAGGTTAATGATCAGGGAACGTGGCGTCG	1.4	1.33	-0.115	0.692	0.285	2.39	1.58	1.84	0.601	1.17	2.04	1.98	1.1	0.18	0.483	0.561	0.0582	0.918	0.17	1.52
ATATTTAGGTTAAGGGTCATTCAGGTTGGTTCGC	5.26	4.78	3.91	4.61	3.14	6.38	11	9.52	9.42	10.5	6.47	7.1	5.34	5.2	5.4	5.69	3.67	5.96	5.28	3.68
CTCGAAAGGTCGGTTGAGGTGGGTATACGGATAA	2.11	1.35	0.0862	1.31	0.332	2.36	0.284	0.726	0.0658	0.243	-0.182	0.818	-0.122	-0.109	1.13	2.08	0.36	1.53	0.507	2.99
ACTATTAGTTGACTTAGGGCAACCAATACGACGC	0.265	0.363	0.224	0.227	0.496	0.111	0.997	0.305	0.385	0.219	0.203	0.66	0.926	0.817	0.6	0.385	0.557	0.714	0.139	0.985
ATCTCTAGGTATAAGTTCAGTGAATCCCGAGGAT	0.24	0.542	0.507	0.379	0.825	1.77	2.79	4.45	2.94	4.55	0.227	0.858	1.41	1.22	0.751	1.44	2.32	0.493	1.02	1.73
